Test results from PubChem BioAssay AID781 (Emory University Molecular Libraries Screening Center, 2007).
Out of some 220,000 compounds screened, about 1,600 (0.73%) were called active. This is one part of a sample in which actives are shown more often than they occur. A number with no mark means an inactive call.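 How the source made its calls: active means inhibition above about 70% (limit read from the data); inactive means the rest.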

Target: 14-3-3 protein zeta/delta (Bos taurus) (UniProt P63103)
Sequence (P63103 whole entry, looked up): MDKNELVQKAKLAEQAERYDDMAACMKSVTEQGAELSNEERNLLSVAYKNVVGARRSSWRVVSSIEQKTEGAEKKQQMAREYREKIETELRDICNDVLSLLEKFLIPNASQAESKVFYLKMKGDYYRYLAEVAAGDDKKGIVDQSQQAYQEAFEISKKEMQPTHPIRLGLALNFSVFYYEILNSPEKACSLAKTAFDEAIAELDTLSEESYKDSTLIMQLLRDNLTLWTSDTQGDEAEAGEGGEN
Experiment: disruptors of 14-3-3 zeta phospho-Bad complex – biochemical, TR-FRET, bovine 14-3-3 zeta, primary screen (AID 781);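 further: 0% = full 14-3-3 plus peptide FRET controls and 100% = background without 14-3-3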
Conditions: TR-FRET 14-3-3zeta/Dy647-pBad peptide displacement, 1 h; at 21.7 µM; active compounds read high

| SMILES | inhibition |
| --- | --- |
| O=C(NCC(c1cccs1)N1CCOCC1)c1cc(-c2ccccn2)nc2ccccc12 (stereo not given) | 1.32% |
| S=c1[nH]nc(-c2cc(-c3ccccc3)n[nH]2)n1/N=C/c1c2ccccc2cc2ccccc12 | 77.8% (active) |
| O=C(CCc1ccccc1)NCc1cccnc1 | -1.29% |
| CCN(CC)CC(=O)Nc1sc2c(c1C(=O)c1ccccc1C)CCC2 | -10.9% |
| CCOc1ccc(C(=O)N(Cc2ccc(N(C)C)cc2)C2CCS(=O)(=O)C2)cc1 (stereo not given) | -6.02% |
| COc1ccccc1NC(=O)CSc1nc2sc(C)c(C)c2c(=O)n1Cc1ccco1 | -6.57% |
| O=C(COc1ccc(/C=N/NC(=O)c2ccc(O)cc2)cc1)Nc1ccc([N+](=O)[O-])cc1 | 74.2% [fluorescence artefact?] (active) |
| CN(CC(=O)N1CCN(c2ccccc2)CC1)S(=O)(=O)c1cccs1 | -17.7% |
| CN1c2ccccc2-c2nc3ccccc3n2C1c1ccco1 (stereo not given) | -9.91% |
| Cc1ccccc1NC(=O)CNc1ccccc1N1CCCCC1 | -11.4% |
| Cc1ccc(C(C)NC(=O)Cn2nc(C)c([N+](=O)[O-])c2C)cc1 (stereo not given) | 5.36% |
| Cn1c(-c2ccco2)nc2cc3ccccc3cc21 | 75.6% (active) |
| Cc1csc(NC(=O)CN2CCCCCC2)n1 | 79.5% (active) |
| CN1CCN(Cc2c(O)ccc3c2oc(=O)c2ccccc23)CC1 | 0.82% |
| O=[N+]([O-])c1cccc(/C([O-])=C(/C(=S)Nc2ccccc2F)[n+]2ccccc2)c1 | -7.84% |
| COc1ccc(OC(C)C(=O)NCCc2nc3ccccc3[nH]2)cc1 (stereo not given) | 4.28% |
| COC(=O)COc1ccc(C2NC(=O)NC(C)=C2C(=O)NCc2ccccc2)cc1OC (stereo not given) | -4.82% |
| COc1ccc(CCn2nnnc2C(c2ccccc2)N2CCN(C)CC2)cc1OC (stereo not given) | 82.9% (active) |
| Cc1ccc2[nH]c3c(=O)n(Cc4ccccn4)cnc3c2c1 | -4.28% |
| COc1ccc(C(=O)N(Cc2ccc(N(C)C)cc2)C2CCS(=O)(=O)C2)cc1 (stereo not given) | -0.9% |
| CCN(c1ccccc1)S(=O)(=O)c1ccc2[nH]c(=O)[nH]c2c1 | -1.8% |
| CCOC(=O)N1CCN(C(=O)Cn2cnc3ccccc3c2=O)CC1 | -7.01% |
| CCCCN(C)C(=O)c1ccc2c(c1)N(CC)C(=O)c1ccccc1S2(=O)=O | 75.6% (active) |
| Cc1cccc(C(=O)Nc2ccc(C(=O)/C=C/c3cccs3)cc2)c1 | 14.9% |
| COc1ccc(N2CCN(Cc3ccc(Br)s3)CC2)cc1 | 79.9% (active) |

| SMILES | inhibition |
| --- | --- |
| COc1cccc(CNCCc2c[nH]c3ccccc23)c1OCc1ccccc1F | 29.9% |
| O=C(NC(=S)N1CCN(Cc2ccccc2)CC1)c1ccccc1 | -19.4% |
| CC(=O)Nc1ccc(S(=O)(=O)Nc2nccc(/C=C/c3ccccc3F)n2)cc1 | -3.98% |
| COc1ccc(C)cc1S(=O)(=O)Nc1cccc(Cl)c1Cl | -10% |
| CCOc1ccc(S(=O)(=O)NCC2CCCO2)cc1 (stereo not given) | 90.7% (active) |
| CC1(C)OC(=O)C(=CNC(CO)C(=O)O)C(=O)O1 (stereo not given) | 12.2% |
| O=C1CCCC(O)=C1N=Nc1ccc2ncsc2c1 | 3.62% |
| NC(=O)c1c(NC(=O)CSc2nnc(-c3ccco3)n2N)sc2c1CCCC2 | -2.7% |
| O=C(Nc1ccccc1)N1CCN(C(=O)Nc2ccccc2)CC1 | -1.69% |
| c1ccc(-c2ccccc2OCCN2CCCCC2)cc1 | 40.5% |
| CC(=O)NNC1=Nc2ccccc2N(C)C(C)C1 (stereo not given) | -5.76% |
| CS(=O)(=O)c1ccc2nc(NC(=O)CN3CCCCCC3)sc2c1 | 66.8% |
| CC(C)OCCCNc1ncnc2c1[nH]c1ccc(F)cc12 | -11% |
| Cn1c(N)c(C(=O)COC(=O)c2ccccc2NCc2ccco2)c(=O)n(C)c1=O | 0.84% |
| CC(=O)c1ccc(NC(=O)c2ccc3c(Cl)c4c(nc3c2)CCCC4)cc1 | 73.9% (active) |
| O=c1cc(CO)oc(C(Nc2cccc(C(F)(F)F)c2)c2ccccn2)c1O (stereo not given) | 2.47% |
| C/C=C(/C)C(=O)Nc1cccc(C2=NOC3(C2)C[C@@H](C(N)=O)N(C(=O)C2(C)CC2)C3)c1 (stereo not given in full) | -2.68% |
| Cc1ccc(C(=O)OC(C)CN2CCOCC2)cc1 (stereo not given) | -4.58% |
| CC1CCN(C(=S)NC2CC3CCC2C3)CC1 (stereo not given) | -3% |
| Cc1ccnc(NS(=O)(=O)c2ccc(NC(=O)c3ccc(S(=O)(=O)N(C)C)cc3)cc2)n1 | -9.02% |
| O=C(NNc1cc(Cl)cc(Cl)c1)c1c(F)cccc1Cl | -1.3% |
| COC(=O)c1cc(NC(=O)CN2CCN(C(C)=O)CC2)cc(C(=O)OC)c1 | -3.76% |
| CS(=O)(=O)N(Cc1ccccc1)c1ccc(C(=O)NN=C2CCCCCC2)cc1 | -15.2% |
| Cc1cc(NC(=O)c2cnn3cccnc23)n(-c2ccccc2)n1 | 7.08% |
| COc1ccc(Br)cc1CN1CCN(C(=O)c2cccc(OC)c2OC)CC1 | 81.3% (active) |

| SMILES | inhibition |
| --- | --- |
| Cc1ccc(Nc2ccc(C(N)=O)cc2[N+](=O)[O-])cc1 | 0.31% |
| Brc1ccc2c(c1)[C@H]1OCC[C@H]1[C@@H](c1cccs1)N2 | 4.8% |
| C/C(N)=C(/C#N)C(=O)COC(=O)c1cc(-c2ccccc2)nc2ccc(Br)cc12 | -9.11% |
| Nc1nnc(SCCN2C(=O)c3ccccc3S2(=O)=O)s1 | 5.12% |
| COCCCNC(=S)NCCNc1nc2cc(C)c(C)cc2cc1C#N | -7.08% |
| Cc1nc2ccccc2nc1N/N=C/c1ccc(O)cc1O | -9.43% |
| c1ccc(C2CNCc3c2ccc2ccccc32)cc1 (stereo not given) | -8.65% |
| S=c1[nH]nc(-c2ccccc2)n1/N=C/c1c[nH]c2ccccc12 | -8.9% |
| CCc1ccccc1NC(=O)CN(C)C(=O)COc1ccc(C)nc1[N+](=O)[O-] | -17.4% |
| O=C(COc1ccccc1)NCCc1nc2ccccc2[nH]1 | -2.28% |
| CN(C)C(=O)c1coc2nc3ccccc3nc12 | 1.09% |
| COc1ccc(N2CCN(C(=O)c3ccc4c(Cl)c5c(nc4c3)CCCC5)CC2)cc1 | -10.1% |
| COc1ccc(CNC(=O)C2CCN(S(C)(=O)=O)CC2)cc1 | -4.78% |
| Cc1nc2nc(SCC(=O)c3ccccc3)[nH]c2cc1Br | -3% |
| CCCCOc1ccc(N(CC(=O)NC(C)C)C(=O)CCC(=O)Nc2ccccn2)cc1 | -8.63% |
| Nc1nc(SCC(=O)N2CCN(S(=O)(=O)c3ccc(Cl)cc3)CC2)n[nH]1 | -16.8% |
| COc1cccc(CN(C)CC(=O)Nc2sc3c(c2C#N)CCC3)c1 | -5.48% |
| CCOC(=O)N1CCN(CC(=O)n2c(C)c(C)c3ccccc32)CC1 | 71.6% (active) |
| Nc1ccc2nc3c(=O)[nH]c(=S)[nH]c3nc2c1 | 83.5% (active) |
| O=C(NCc1cccnc1)c1cnc2ccccc2n1 | 13.6% |
| COc1ccc(N2CCN(Cc3nnc(-c4ccccc4)o3)CC2)cc1 | -10.5% |
| Cc1ccsc1/C=N/NC(=O)Cc1cc(=O)[nH][nH]1 | -22.4% |
| O=C(Nc1ccccc1)N1CCN(Cc2ccccc2)CC1 | 77.4% (active) |
| CC(CN1CCOCC1)c1ccccc1 (stereo not given) | 71.2% (active) |
| CCOc1ccc(N=C2SC(C(=O)O)CC(=O)N2C)cc1 (stereo not given) | 13.2% |

| SMILES | inhibition |
| --- | --- |
| COc1ccc(/C=C(\NC(=O)c2ccc(OCC(C)C)cc2)C(=O)OCc2ccco2)cc1 | 2.32% |
| S=C(NCCc1ccccc1)Nc1ccccc1 | -1.72% |
| Cc1ccc(OCC(=O)Nc2ccc(S(=O)(=O)Nc3ccccn3)cc2)cc1 | -3.5% |
| Cc1nc(SCC(=O)Nc2cc(C)on2)c2c3c(sc2n1)CCCC3 | -9.48% |
| CC(=O)Nc1ccc(/C=N/Nc2ccc(C(=O)c3c(C)cc4ccccn34)cc2[N+](=O)[O-])cc1 | 84.9% (active) |
| COc1ccc(-c2csc(NC(=O)c3ccc(N4C(=O)CCC4=O)cc3)n2)cc1OC | -4.66% |
| C=CCn1c(N)c(S(=O)(=O)c2cccs2)c2nc3ccccc3nc21 | -4.17% |
| O=C(Nc1ccc(Cl)cn1)c1ccc2c(c1)OCCO2 | 7.42% |
| O=c1c(-c2ccccc2)coc2cc(O)ccc12 | 4.45% |
| Cc1cccc(C(=O)Nc2ccc3c(c2)C(=O)N(CC(C)C)C3=O)c1 | -3.81% |
| CC(C)CNC(=O)COC(=O)/C=C/c1ccccc1[N+](=O)[O-] | -3.85% |
| CC1CCC2(CC1)NC(=O)N(CC(=O)c1cccn1C)C2=O (stereo not given) | 73.9% (active) |
| Cc1[nH]nc(SCC(=O)NCC(C)C)c1[N+](=O)[O-] | 94% (active) |
| CCOC(=O)C1CCCCN1Cc1ccc(OC)c(OC)c1OC (stereo not given) | 79.9% (active) |
| COC(=O)c1c(C)oc(C)c1S(=O)(=O)Nc1ccc(C(C)C)cc1 | 3.11% |
| NC(N)=N/N=C/c1ccc(Cl)c([N+](=O)[O-])c1 | 22.1% |
| Cc1ccc(S(=O)(=O)/N=S(\C)C(C)C)cc1 (stereo not given) | 1.1% |
| Cc1ccc(-c2nc(SCC(=O)Nc3ccccc3OC(F)F)c3c(C)c(C(=O)O)sc3n2)cc1 | 80.4% (active) |
| CC(C)Nc1nnc(SCC(=O)/C=C2\N(C)c3ccccc3C2(C)C)s1 | 0.42% |
| Cc1nn(C)cc1N1C(=O)c2cccc3c(N)ccc(c23)C1=O | -2.5% |
| Cc1nc(SCC(=O)Nc2cc(C)on2)c2c(C)c(C)sc2n1 | 85.3% (active) |
| CC(C)c1cc(C(=O)O)n[nH]1 | 65.1% |
| CC(O)CN(Cc1ccc(Cl)cc1)CC(C)O (stereo not given) | 85.5% (active) |
| CN(C)CCCNC(=S)NCc1ccc(Cl)cc1 | -10.2% |
| O=C(Nc1ccccc1Cl)c1ccccc1S(=O)(=O)c1ccccc1[N+](=O)[O-] | 5.14% |
